# Out of some 38,000 compounds screened, about 1,200 (3.2%) showed an effect of 50% or more. The median lay at about -58%. Only a selection was taken, and strong results are over-represented in it overall.
# System: Plasmodium falciparum
# Test: Calibr Malaria Delayed Death Assay SOP
# Format: functional, organism-based
# Parameters: scale not given: in the data most compounds retested in dose-response had high values
# Conditions: concentration 4.99e-06 (unit not given; other assays of the set use mol/L)
row,Structure (SMILES),Percent Effect [%]
1,COc1ccc(C(NCc2cccc(O)c2)C2CC2)cc1 (stereo unspecified),83.32
2,Cc1ccc(NC(C(N)=O)c2ccc(F)cc2)cc1 (stereo unspecified),-42.35
3,O=C(O)C(F)(F)F.O=C(O)C(F)(F)F.c1cnc(N2CCOCC3(CCCN(Cc4cccs4)C3)C2)nc1 (stereo unspecified),-21.37
4,CCCN1CCN(CC(O)c2ccc(OC(F)(F)F)cc2)CC1 (stereo unspecified),42.81
5,COc1ccccc1CC1CCCN(CCN2CCOC2=O)C1 (stereo unspecified),47.59
6,CCN1CCN(S(=O)(=O)c2cc(C)c(Cl)cc2C)CC1,16.43
7,O=C(NCc1ccco1)[C@@H]1CC[C@@H]2[C@@H](CCN2Cc2ccc(F)cc2)O1.O=C(O)C(F)(F)F,66.38
8,CC1CN(C(=O)NCCc2nc(C(C)C)no2)CCO1 (stereo unspecified),-93.77
9,O=C(O)C(F)(F)F.O=C(c1cccs1)N1CCOCC2(C1)CN(c1cccnc1)C(=O)CO2 (stereo unspecified),-98.48
10,CC(NCCn1cccn1)c1cc(F)ccc1F (stereo unspecified),0.142
11,OC1(CN2CCc3nnc(Cc4cccnc4)n3CC2)CCCNC1 (stereo unspecified),-87.58
12,Cc1ccc2c(n1)N(CCn1cccn1)CCN(S(C)(=O)=O)C2.O=C(O)C(F)(F)F,-106
13,CC(C)S(=O)(=O)NCC(Cc1cccc(F)c1)N1CCNC1=O (stereo unspecified),-68.63
14,CCN1CCc2[nH]cnc2C12CCN(C(=O)CCc1cccs1)CC2,-14.54
15,CCc1nc(CNc2ccc(F)c(F)c2)no1,-20.9
16,COc1ccc(CN2CC[C@H](c3nnc(-c4ccco4)o3)C2)cc1,-19.38
17,O=C(C1CCOC1)N1CCN(Cc2cccnc2)c2ncccc2C1 (stereo unspecified),-57.83
18,COc1cc(OC)c(CNC(=O)NCc2ccc(C#N)cc2)c(OC)c1,-15.69
19,CC1CN(c2ncccc2C(=O)Nc2cccc3c2CCCC3)CCN1 (stereo unspecified),10.16
20,CN1CCO[C@@H]2CN(S(=O)(=O)c3cccs3)CC[C@@H]2C1.O=C(O)C(F)(F)F,-26.8
21,CC(C)Cn1ncc(C(=O)NS(=O)(=O)C2CCCC2)c1C1CC1,-142.6
22,COc1ccc(CNc2c(C)cnc3c2c(=O)n(C)c(=O)n3C)cc1,-41.96
23,CS(=O)(=O)N1CCOCC2(CCN(Cc3ccoc3)CC2)C1.O=C(O)C(F)(F)F,-77.45
24,Cc1ccc(NC(=O)N2CC[C@@H](O)C2)c(-c2nc(C3CC3)no2)c1,-83.22
25,CC(C)(C)OC(=O)N1CCN(c2nnc(Br)s2)CC1,-125.7
26,c1ccc(CN2CCCC2)c(CNc2cncc3nnnn23)c1,60.42

row,Structure (SMILES),Percent Effect [%]
1,NC1CCCCN(Cc2cc(C3CCCCC3)no2)C1 (stereo unspecified),62.41
2,CN(Cc1cc2cc(F)ccc2[nH]1)c1cc(C2CCCNC2)ncn1 (stereo unspecified),83.71
3,Cc1cccc(CCC(=O)Nc2ccnn2C2CCS(=O)(=O)C2)c1 (stereo unspecified),-75.57
4,CCN(CC)C(=O)C1CCCN(CC(=O)Nc2c(C)nn(CC)c2C)C1 (stereo unspecified),-43.93
5,CC(CN1CCOC1=O)NC(=O)c1cccc2cc[nH]c12 (stereo unspecified),-144.8
6,CC(NCC1CCN(CCO)CC1)c1cccnc1 (stereo unspecified),-40.75
7,CSCCN1C(=O)CC(C)(c2ccc(Br)cc2)C1=O (stereo unspecified),-78.64
8,CN(C)C(=O)CO[C@H]1CN(Cc2ccoc2)[C@@H]2COC[C@H]12.O=C(O)C(F)(F)F,-8.838
9,CCOCc1cncc2c1CCN(C(=O)c1cscn1)C2.O=C(O)C(F)(F)F,-50.24
10,CCN(CC)CCNC(=O)c1ccc(-n2ccc3ccccc32)s1,90.12
11,O=C(O)C1CCN(C(=O)Cn2ccc3c(Cl)cccc32)CC1,-74.89
12,CC(C)C(=O)NCCC(=O)N1CCN(c2ccccn2)CC1,-182.3
13,Cc1cccc(CNCC2COC3(CCCCC3)O2)c1C (stereo unspecified),-23.41
14,Cn1cc(C2CCCN2C(=O)CCCOc2ccc(F)cc2)cn1 (stereo unspecified),-105.8
15,COc1cccc(C(=O)N2CCN(CC(O)c3ccccc3)CC2)c1 (stereo unspecified),-38.78
16,COCC(=O)N1CCCC1c1csc(Nc2cnccn2)n1 (stereo unspecified),-55
17,CN(C)c1cc(CNCc2ccc(N3CCOCC3)cc2)ccn1,-42.2
18,Cc1noc(C)c1CN1CCO[C@H]2CN(C3CCOCC3)C[C@H]21.O=C(O)C(F)(F)F,1.266
19,O=C(N1CCSCC1)C1(O)Cc2ccccc2C1,-49.25
20,COc1ccc(C[C@H]2CN(Cc3ccoc3)CC[C@H]2OC)cc1.O=C(O)C(F)(F)F,74.09
21,CC1c2ncc(COc3cccnc3)n2CCN1C(=O)C1=CCCCC1.O=C(O)C(F)(F)F (stereo unspecified),-13.51
22,CCNC(=O)[C@@H]1C[C@H](N)CN1c1cc(C(F)(F)F)nc(N(C)C)n1,19.6
23,COc1cccc(Cn2ncnc2CNC(C)=O)c1,-17.74
24,Cn1cncc1CNC1CC2(CCN(CC3CC3)CC2)c2ccccc21.O=C(O)C(F)(F)F.O=C(O)C(F)(F)F (stereo unspecified),-88.17
25,Cc1nc(CN2CCCC2Cn2ccnc2C(C)C)nc2ccccc12 (stereo unspecified),77.09
26,CCN1C[C@H]2[C@@H](C1)N(S(=O)(=O)c1ccccc1)CC[C@H]2OC.O=C(O)C(F)(F)F,60.81

row,Structure (SMILES),Percent Effect [%]
1,O=c1[nH]c(CN2CCOC(Cn3cccn3)C2)nc2ccccc12 (stereo unspecified),-93.34
2,CC(C(=O)NCc1ccco1)N1CCN(Cc2nccn2C)CC1 (stereo unspecified),-39.34
3,Cc1nc(NCCC23CCCN2CCC3)cc(C2CCCNC2)n1 (stereo unspecified),-30.47
4,CC(Nc1cnn(C)c(=O)c1Cl)c1ccc(F)c(F)c1 (stereo unspecified),-61.95
5,N#CCCN(CCC#N)Cc1ccc(Br)c2cccnc12,-154.3
6,O=C(Cc1cccs1)N1CCn2cc(Cn3cccn3)nc2C1.O=C(O)C(F)(F)F,-86.13
7,Cc1ccc2c(c1)N(C(=O)c1c[nH]c(C)cc1=O)CC(C)O2 (stereo unspecified),-44.94
8,CN(C)CCNC(=O)c1cc2c(s1)CCN2S(C)(=O)=O,-66.69
9,Cl.Cl.O[C@@H]1C[C@@](CNCc2ccc(Cl)cc2)(COc2cccnc2)C[C@@H]1O,70.01
10,N[C@H]1CN(S(=O)(=O)c2cccnc2)C[C@@H]1C1CC1,-65.5
11,Cc1nn(C)c(C)c1CN1CCNCC1,-151.9
12,O=C(c1ccc(-n2cccc2)c(F)c1)N1CCCN2CCCC2C1 (stereo unspecified),6.651
13,O=C(C1CCOC1)N1CCC2(CCN(Cc3nccs3)C2)CC1 (stereo unspecified),-29.96
14,CC(C)Oc1cccc(C(O)CNC(=O)NCc2cccs2)c1 (stereo unspecified),-103.2
15,COc1cccc(CN2CCCC2c2c(C)nn(C)c2C)c1 (stereo unspecified),21.41
16,CCS(=O)(=O)N1CCC2(CCN(Cc3nccs3)CC2)CC1.O=C(O)C(F)(F)F,-47.71
17,CC(C)(C(=O)NCC1CCN(Cc2cccnc2)C1)c1ccccc1 (stereo unspecified),51.87
18,COC(=O)CCC(=O)N1CCC2(CN(Cc3ccccc3)C2)C1,-61.64
19,Cn1ncnc1CNc1ccccc1C(=O)NC(C)(C)C,-77.77
20,CC(C)n1c(=O)c2ccccc2n(CCCN(C)C)c1=O.Cl,57.86
21,Cc1cc(C)c2[nH]c(=O)c(CN3CCC(O)(CN(C)C)C3)cc2c1 (stereo unspecified),5.101
22,Clc1cc(NCc2nccs2)nc2[nH]ccc12,-79.81
23,Cl.O=C1CC2(CCNCC2)C(=O)N1Cc1ccc(F)cc1,-53.59
24,CNC(=O)C(C)S(=O)(=O)Cc1csc(-c2cccs2)n1 (stereo unspecified),-44.96
25,COc1ccc2cnn(CC(=O)NC3CCCCC3)c(=O)c2c1OC,-20.95
26,Cc1noc(C)c1CN1C[C@H]2CN(Cc3cccc(F)c3)C[C@H]2C1.O=C(O)C(F)(F)F.O=C(O)C(F)(F)F,53.22

row,Structure (SMILES),Percent Effect [%]
1,O=C1CN(S(=O)(=O)CC(F)(F)F)CC(O)CN1CCCc1ccccc1 (stereo unspecified),-64.11
2,COCC(=O)N1C[C@@H](OCc2cccnc2)[C@H]2OCCC[C@@H]21.O=C(O)C(F)(F)F,7.671
3,Clc1ccc(C2(CNC3=NCCN3)CC2)cc1.I,82.97
4,Cc1cc(CNC(=O)NCC(O)c2cccc(F)c2)no1 (stereo unspecified),-84.11
5,COC(=O)NCC(=O)NCC(C)(C)c1cccc(Br)c1,84.11
6,Cc1cc(C[S+]([O-])CC(=O)NCc2ccccc2)no1 (stereo unspecified),-44.89
7,CCc1nc(N)nc(N2CCCC3(CCN(C)CC3)CC2)c1C,75.43
8,CCN1CCOC(CNCc2ccc(OC)c(F)c2)C1 (stereo unspecified),-53.15
9,FC(F)(F)c1ccnc(N2C[C@H]3CCN(c4cccnc4)C[C@H]3C2)n1.O=C(O)C(F)(F)F,-4.152
10,Cn1cccc1C(=O)N1CCn2nnc(COc3cccnc3)c2C1.O=C(O)C(F)(F)F,-3.271
11,COc1ccc(-c2nonc2N)cc1,-30.35
12,O=C(c1ccco1)N1CCC2(CCCN(c3ncc(F)cn3)C2)C1 (stereo unspecified),-116
13,COc1ccc(C(C)CCNC2CCN(c3ccccn3)CC2)cc1 (stereo unspecified),67.25
14,COc1ccc(S(=O)(=O)N2Cc3c(CN(C)C)nn(C)c3C2)cc1.O=C(O)C(F)(F)F,40.82
15,CCN(CC1CCCN(CCc2cccc(OC)c2)C1)C(=O)CSC (stereo unspecified),19.02
16,COc1ccc(NC(=O)Cn2nc(C)ccc2=O)cc1OC,-36.97
17,CCOC(=O)CSc1nnc(C(N)CC(C)C)o1.Cl (stereo unspecified),-109.2
18,Cc1cc(C)c2nc(C)cc(C(=O)NC(C)c3nnn[nH]3)c2c1 (stereo unspecified),-3.579
19,Cc1noc2nc(C3CC3)c(Cl)c(C(=O)O)c12,-135.9
20,CCC(C)N(Cc1c[nH]c(C)n1)Cc1ccccc1Cl (stereo unspecified),47.84
21,CCCOc1ccccc1CN[C@@H]1CCC[C@H]1Cc1cc(C)no1.O=C(O)CC(O)(CC(=O)O)C(=O)O,84.13
22,CC(c1ccc(S(C)(=O)=O)cc1)N(C)C(=O)c1ccccc1I (stereo unspecified),-43.05
23,O=C(c1ccc(S(=O)(=O)NCc2ccon2)cc1)N1CCOCC1,-26.34

# — ChEMBL document CHEMBL3988442, “University of Dundee, Small-Polar-MMV Screening Library” (2021)
